26 compounds from the supplement of paper PMC13380429 can be followed below.

Assay [1] concerns Vero E6 infected with SARS-CoV-2. The assay is described as follows: morphology score (similarity to uninfected cells); higher = more like uninfected cells. Particulars: 24 h.
For assay [2] the test system is unchanged. Kind of assay: SARS-CoV-2 infection rate relative to infected DMSO; higher = more infection, active = 60 or less. The note with it: 24 h.

As to `CCC[C@@H](NC(=O)N1C(=O)C(CC)(CC)[C@@H]1Oc1ccc(C(=O)N2CCN(C)CC2)cc1)c1ccc2c(c1)OCO2` (10 µM), the morphology score in assay [1] worked out at 0.171. The SARS-CoV-2 infection rate in assay [2] is 109% (inactive).

`COC(=O)[C@H](CC(C)C)NC(=O)[C@@H](N)CC(C)C` [leucylleucine-methyl-ester] (10 µM) returned a morphology score in assay [1] of 0.113. The SARS-CoV-2 infection rate in assay [2] is 99.5% (inactive).

Turning to `Cc1cn([C@@H]2C[C@@H](O)[C@H](CO)O2)c(=O)[nH]c1=O` [telbivudine] (10 µM), the morphology score in assay [1] was -0.036. Moreover, in assay [2], the SARS-CoV-2 infection rate is 118% (inactive).

`O=C(O)/C=C/c1ccc(O)cc1` [naringeninic-acid] (10 µM) displayed a morphology score in assay [1] of 0.0231. Also, the SARS-CoV-2 infection rate in assay [2] is 102% (inactive).

Take `CCc1nc(N)nc(N)c1-c1ccc(Cl)cc1` [pyrimethamine] (0.833333 µM): the morphology score in assay [1] was -0.0159. In addition, in assay [2], the SARS-CoV-2 infection rate was 115% (inactive).

Compound `CC(C)[C@H](O)C(=O)N[C@@H](C)C(=O)N[C@@H]1C(=O)N(C)CCc2ccccc21` [semagacestat] (10 µM) showed a morphology score in assay [1] of 0.0376. In addition, the SARS-CoV-2 infection rate in assay [2] is 120% (inactive).

In assay [1], `COC(=O)Nc1ccc(-c2nc(N3CCOCC3)c3cnn(C4CCN(Cc5cccnc5)CC4)c3n2)cc1` (10 µM) showed a morphology score of -0.198. Also, in assay [2], the SARS-CoV-2 infection rate was 104% (inactive).

For `O=C(/C=C/c1ccc(O)c(O)c1)c1ccc(O)cc1O` [butein] (10 µM), in assay [1], the morphology score turned out to be 0.256. Also, the SARS-CoV-2 infection rate in assay [2] was 106% (inactive).

`CCNC(=O)N1CCN(CCCC(c2ccc(F)cc2)c2ccc(F)cc2)CC1` [amperozide] (10 µM): the morphology score in assay [1] was -0.101. Besides, the SARS-CoV-2 infection rate in assay [2] is 108% (inactive).

In turn, `CCN1C(C)(C)CC(Oc2ccc(C(=O)Nc3ccc(NC(=O)Nc4cc(C(C)(C)C)on4)cc3)nc2)CC1(C)C` (10 µM) returned a morphology score in assay [1] of -0.0181. Besides, the SARS-CoV-2 infection rate in assay [2] was 101% (inactive).

On to `C#Cc1cccc(Nc2ncnc3cc(OCCOC)c(OCCO)cc23)c1` (10 µM), for which, in assay [1], the morphology score is -0.0889. For the same compound, the SARS-CoV-2 infection rate in assay [2] was 116% (inactive).

For `NC(=O)c1ncn([C@@H]2O[C@H](CO)[C@@H](O)[C@H]2O)c1N` [acadesine] (10 µM), the morphology score in assay [1] was 0.00261. In addition, the SARS-CoV-2 infection rate in assay [2] was 98.5% (inactive).

Take `CCC(=O)O[C@H]1[C@H](O[C@@H]2[C@@H](C)[C@H](O[C@H]3C[C@@](C)(OC)[C@@H](O)[C@H](C)O3)[C@@H](C)C(=O)O[C@H](CC)[C@@](C)(O)[C@H](O)[C@@H](C)C(=O)[C@H](C)C[C@@]2(C)O)O[C@H](C)C[C@@H]1N(C)C` [erythromycin-estolate] (10 µM): in assay [1], the morphology score was 0.0736. Also, the SARS-CoV-2 infection rate in assay [2] is 114% (inactive).

Compound `COc1cccc(CCc2ccccc2OCC[C@@H]2C[C@@H](O)CN2C)c1` (10 µM) came in with a morphology score in assay [1] of 0.533. Besides, the SARS-CoV-2 infection rate in assay [2] was 54.5% (active).

As for `CCOCCn1c(C2CCN(CCc3ccc(C(C)(C)C(=O)O)cc3)CC2)nc2ccccc21` [bilastine] (10 µM), the morphology score in assay [1] is 0.144. Further, the SARS-CoV-2 infection rate in assay [2] is 107% (inactive).

With `O=C(N/N=C/c1ccc([N+](=O)[O-])o1)c1cc([N+](=O)[O-])cc([N+](=O)[O-])c1O` [nifursol] (10 µM), the morphology score in assay [1] turned out to be 0.0974. Moreover, in assay [2], the SARS-CoV-2 infection rate is 111% (inactive).

`Cc1ccccc1C(OCCN(C)C)c1ccccc1` (configuration not stated) [orphenadrine] (10 µM) returned a morphology score in assay [1] of 0.316. Also, the SARS-CoV-2 infection rate in assay [2] is 87% (inactive).

`CC1(C)S[C@@H]2[C@H](N3C(=O)[C@@H](c4ccccc4)NC3(C)C)C(=O)N2[C@H]1C(=O)O` [hetacillin] (10 µM): the morphology score in assay [1] stood at 0.138. In addition, the SARS-CoV-2 infection rate in assay [2] is 96.5% (inactive).

As to `CCOc1nc2cccc(C(=O)OC(C)OC(=O)OC3CCCCC3)c2n1Cc1ccc(-c2ccccc2-c2nn[nH]n2)cc1` (configuration not stated) [candesartan-cilexetil] (10 µM), the morphology score in assay [1] turned out to be 0.13. Besides, the SARS-CoV-2 infection rate in assay [2] is 92.5% (inactive).

With `O=c1[nH]c2ccccc2n1CCCN1CCC(n2c(=O)[nH]c3cc(Cl)ccc32)CC1` [domperidone] (10 µM), the morphology score in assay [1] was 0.00154. In addition, the SARS-CoV-2 infection rate in assay [2] is 110% (inactive).

`c1ccc(CNc2ncnc3[nH]cnc23)cc1` [6-benzylaminopurine] (10 µM) came in with a morphology score in assay [1] of 0.186. The SARS-CoV-2 infection rate in assay [2] is 99% (inactive).

For `O=C(Nc1cc(C(F)(F)F)cc(C(F)(F)F)c1)c1cnc(Cl)nc1C(F)(F)F` (10 µM), in assay [1], the morphology score was -0.17. In assay [2], the SARS-CoV-2 infection rate was 111% (inactive).

The compound `CN=c1nc(-c2ccccc2)n(-c2ccccc2)s1` (10 µM) showed a morphology score in assay [1] of -0.0414. In assay [2], the SARS-CoV-2 infection rate is 97.5% (inactive).

Take `O=C1Nc2ccccc2/C1=C1/Nc2ccccc2C1=O` [indirubin] (10 µM): the morphology score in assay [1] turned out to be 0.173. Further, in assay [2], the SARS-CoV-2 infection rate is 99% (inactive).

In the case of `CCCCCCCCCCCCC/C=C/[C@@H](O)[C@@H](N)CO[P@](=O)(O)OCC[N+](C)(C)C` [sphingosylphosphorylcholine] (10 µM), the morphology score in assay [1] is 0.000181. For the same compound, the SARS-CoV-2 infection rate in assay [2] was 112% (inactive).

On to `OCCNCCCOc1cccc(Cl)c1Cl` (0.833333 µM), for which, in assay [1], the morphology score worked out at 0.093. Besides, the SARS-CoV-2 infection rate in assay [2] is 112% (inactive).
